Pf growth 96h – P. falciparum growth inhibition at 96 hour, primary screen for plastid delayed-death inhibitors; Potency, µM (doses to about 28.7 µM), without a hit: at the top dose activity change, negative = inhibition, actives largely listed as inhibitors; 320,000 compounds, 6.9% hits; P. falciparum luciferase reporter growth, 96 h
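Readout is luminescence from an integrated firefly luciferase in P. falciparum. Red cells, 2% hematocrit and 0.05% parasitemia final, were cultured with compound through two parasite generations (96 hours) at 37 C, 5% CO2.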
Pf growth 48h – inhibits P. falciparum growth in the first generation, 48 h; 310,000 compounds, 5.9% hits; AID 504832; P. falciparum luciferase growth in erythrocytes, 48 h; Potency, µM (titrated, usually from 28.7 µM), inactives show top-dose activity change, negative = inhibition, actives largely listed as inhibitors
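Read-out is firefly luciferase luminescence from an integrated reporter in P. falciparum, so falling signal marks reduced parasite growth. Infected erythrocytes were at 2% hematocrit and 0.1% parasitemia (final) in Albumax-supplemented RPMI 1640.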
HCV inh – inhibitors of hepatitis C virus infection. Huh7.5.1 HCVcc-Cre infection, luciferase reporter, 44 h. Potency, µM (series often up to 41.8 µM), for the others: at the highest dose activity change, negative = inhibition, usual class: inhibitors. 340,000 compounds, 3.4% hits. AID 651820
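Infectious HCV cell culture screen: compound-treated cells (1,000/well, pre-plated 4 h) are infected with HCVcc-Cre at roughly 0.5 moi and grown 44 h. Infection is quantified by luciferase signal after 15 min substrate incubation at room temperature.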
AMA1 RON2 block – AMA1-RON2 (P. falciparum) interaction inhibition. AlphaScreen AMA1-biotinylated RON2 peptide binding. Potency, µM (doses to about 58.2 µM), inactives show at the highest dose activity change, negative = inhibition, usual class: inhibitors. 360,000 compounds, 0.2% hits;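 further: 0% = vehicle wells and -100% = peptide control; nearly all actives have a fitted effect of over 45% in size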
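AMA1 (3D7) with his tag at 25 nM final met compounds first, then biotinylated RON2 peptide at 25 nM; detection used donor plus acceptor beads, 10 µg/mL apiece, read by AlphaScreen after 30 min at room temperature.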
AmpC inh no detg – blocks E. coli AmpC beta-lactamase in detergent-free assay; P00811; AmpC nitrocefin hydrolysis, absorbance 480 nm, 0.0001% Triton; Potency, µM (highest dose often 57.1 µM), inactives show top-dose activity change, negative = inhibition, hits mostly inhibitors; 330,000 compounds, 0.52% hits; AID 485341;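 further: plate controls were no compound for no effect and no enzyme for full effect; nearly all actives have a fitted effect of over 20% in size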
Target sequence (P00811 whole entry, looked up): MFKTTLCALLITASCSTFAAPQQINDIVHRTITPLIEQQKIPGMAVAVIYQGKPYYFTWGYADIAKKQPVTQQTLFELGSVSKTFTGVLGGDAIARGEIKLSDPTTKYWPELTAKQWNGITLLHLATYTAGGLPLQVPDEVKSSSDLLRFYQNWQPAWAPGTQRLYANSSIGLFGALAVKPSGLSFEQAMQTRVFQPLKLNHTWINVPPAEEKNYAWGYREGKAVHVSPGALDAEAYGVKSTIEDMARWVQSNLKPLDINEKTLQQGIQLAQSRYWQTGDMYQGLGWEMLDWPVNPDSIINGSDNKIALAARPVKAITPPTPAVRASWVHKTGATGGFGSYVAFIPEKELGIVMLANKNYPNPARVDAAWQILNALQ
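20 mM phosphate pH 7.0 + 0.01% (detergent screen) or 0.0001% Triton X-100; 5.3 nM AmpC reagent; cpd preinc 15 min RT; nitrocefin (800 uM stock) to start; A480 q20 s × 4 min; Activity was normalised to no-enzyme and no-compound control wells.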
AmpC detergent – AmpC beta-lactamase inhibition with detergent present. 370,000 compounds, 0.041% hits. Potency, µM (titrated, usually from 114 µM), for inactives: at the top dose activity change, negative = inhibition, actives largely listed as inhibitors. P00811. AmpC hydrolysis of nitrocefin, absorbance 480 nm, 0.01% Triton. AID 485294;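 further: 0% = no-compound wells and -100% = no-enzyme wells; nearly all actives have a fitted effect of over 25% in size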
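AmpC (5.3 nM in the dispensed reagent) in 20 mM phosphate pH 7.0 with 0.01% (detergent screen) or 0.0001% Triton X-100 was preincubated with compounds for 15 min at room temperature. Nitrocefin was then added from an 800 uM solution, and hydrolysis was followed at 480 nm.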
Active calls of the source: *; ? = inconclusive; . = no result shown; [ ] = another dose, or the depositor's remark. Hits are enriched below; roughly 11% of the tested compounds scored in any of these assays. The call rests on the fitted dose curve; in most records, active means well fitted curve in the direction sought with a large enough effect; inconclusive means small, poorly fitted or top-dose-only effect, or another doubt; inactive means no such curve, though single readings can be large; an effect the other way counts as inactive or inconclusive. Unless noted, on the % scale 0 is the no-effect control and ±100 the full control effect; potency means the concentration at half of the fitted maximal effect.

SMILES | Pf growth 96h | Pf growth 48h | HCV inh | AMA1 RON2 block | AmpC inh no detg | AmpC detergent
COc1ccc(NC(=O)COc2cccc3c2OC(C)(C)C3)c(OC)c1 | 10.4µM* | ? | ? | -9.5% | 3.0% | -12.9%
CCOc1ccccc1Nc1sc(C(=O)c2ccc(Cl)cc2)c(N)c1S(=O)(=O)c1ccccc1 | . | . | . | . | . | 14.4%
CCN1C(=O)[C@H]2[C@@H](c3ccc(-c4ccc(OC)cc4)c(OC)c3)N[C@@](CC(C)C)(C(=O)OC)[C@H]2C1=O | . | . | ? | 12.5% | 20.6% | .
CCOC(=O)Cc1csc(NC(=O)C(CC(C)C)NC(=O)C2CCCCC2)n1 (stereo unspecified) | ? | ? | 14.1µM* | 8.1% | -20.0% | 1.3%
COC(=O)c1ccc(NC(=S)NCCc2ccc(OC)cc2)cc1 | -12.9% | ? | ? | -4.1% | -22.5% | 4.3%
CCN=C1SC(CC(=O)Nc2ccc(N3CCOCC3)cc2)C(=O)N1CC (stereo unspecified) | . | -0.3% | 9.4% | 0.9% | -1.1% | -0.9%
COc1ccccc1C(=O)Nc1nnc(S(=O)(=O)N(C)c2ccc(Cl)cc2)s1 | . | . | . | . | . | 1.5%
O=c1c(Cl)c(N2CCN(c3ccc(F)cc3)CC2)cnn1C12CC3CC(CC(C3)C1)C2 | 4.15µM* | 4.65µM* | -0.5% | -15.2% | 13.4% | ?
COc1ccc(CNC(=O)Nc2cccc(Cl)c2)cc1 | 10.4µM* | 71.2% | 11.0% | 2.5% | -38.0% | 3.0%
COc1ccc(CN2C[C@H]3CCCN3c3cc(Br)ccc3S2(=O)=O)cc1 | . | . | ? | 1.6% | 20µM* | .
CC(C)c1ccc(NS(=O)(=O)c2ccc3nc(-c4ccccc4)[nH]c3c2)cc1 | . | . | . | . | . | 14.8%
CCn1cc(C(=O)N2CCCc3ccccc32)c2cc(OC)c(OC)cc2c1=O | . | 14.7µM* | 11.3% | -8.2% | 82.5% | ?
CCCCCCCNC(=O)C1(CC2CC(c3cccc(Br)c3)=NO2)CCN(C(=O)CCCCCBr)CC1 (stereo unspecified) | ? | 13.1µM* | ? | -5.1% | 197.8% | -12.8%
Cc1ccc(NS(=O)(=O)c2c(C)nc3sccn3c2=O)cc1 | 0.0% | -3.8% | 13.5% | 50.5% | -5.3% | -17.0%
CCCn1c(N)c(C(=O)CSc2nnc(Cc3cccs3)n2C2CC2)c(=O)n(C)c1=O | 4.15µM* | 4.65µM* | ? | -3.1% | 6.2% | 1.0%
COc1ccc(C2=NN(C(=O)CCC(=O)O)C(c3ccc(F)cc3)C2)cc1 (stereo unspecified) | 14.7µM* | -25.2% | -0.6% | -4.6% | -10.6% | ?
COc1cccc(C(c2nnnn2CCc2ccccc2)N2CCN(c3ccccc3)CC2)c1OC (stereo unspecified) | ? | 4.65µM* | ? | -16.5% | -2.5% | ?
COC(=O)C1=C(C)N(Cc2ccccc2)C(=NCc2ccc(OC)cc2)N[C@H]1c1cccc(F)c1 | ? | ? | -26.9% | -4.1% | 68.6% | ?
Cc1cc(NC(=O)c2ccc(Cl)cc2Cl)no1 | 3.7µM* | 171.0% | -9.7% | 0.0% | -2.7% | ?
O=C(CSc1nc2ccccc2c2nc3ccccc3n12)NCc1ccco1 | 6.7% | 9.28µM* | ? | 14.6% | 2.7% | -0.5%
COc1ccc(OC)c(S(=O)(=O)N2CCC(C(=O)Nc3ccccc3)CC2)c1 | ? | 7.2% | -24.9% | -0.4% | -13.0% | -6.9%
COc1ccc(OC)c2[nH]c(=O)c(CCNC(=O)c3ccc(S(=O)(=O)N4CCCC4)cc3)cc12 | 55.0% | ? | 11.2µM* | 3.2% | 149.5% | -8.1%
COC(=O)c1sccc1NC(=O)c1c(F)c(F)c(F)c(F)c1F | . | . | 12.6µM* | 22.0% | . | .
COc1ccc(-c2oc3ccc(-c4ccc(OC)nc4)cc3c2C#CC2(O)CCCCC2)cc1 | 5.86µM* | ? | ? | 11.2% | 1.6% | ?
OC[C@@H]1O[C@](CO)(O[C@H]2O[C@H](CO)[C@@H](O)[C@H](O)[C@H]2O)[C@H](O)[C@H]1O | -6.6% | -5.6% | . | . | . | .
SMILES | Pf growth 96h | Pf growth 48h | HCV inh | AMA1 RON2 block | AmpC inh no detg | AmpC detergent
O=C(CN1CCN(c2ccccc2F)CC1)c1c[nH]c2ccc(F)cc12 | . | -13.6% | ? | -5.3% | -18.5% | 3.8%
CCCCn1c(SCC(=O)Nc2cc(C(F)(F)F)ccc2Cl)nnc1C(CC)N(C)C (stereo unspecified) | ? | 8.28µM* | ? | -21.7% | 336.9% | 3.5%
Cc1ccc(C2CCN(C(=O)Nc3ccc(C)c(C)c3)C2)cc1 (stereo unspecified) | . | . | . | . | . | -0.9%
COC(=O)C(CC(C)C)NC(=O)/C=C/c1ccccc1Cl (stereo unspecified) | -23.4% | 13.1µM* | 10.8% | -2.1% | -18.7% | -3.9%
O=C(Nc1ccccc1C(=O)N1CCCCC1)c1cccc(S(=O)(=O)N2CCOCC2)c1 | 35.1% | -15.2% | 22.7% | 0.0% | 24.4% | -8.7%
O=C(Cc1ccc2ccccc2c1)Nc1ccccc1Br | 3.29µM* | ? | 21.9% | -19.6% | -8.9% | -14.6%
O=C(NCc1ccc(Cl)cc1)C(=O)Nc1ccc(Br)cc1 | . | . | . | . | . | -0.8%
Cc1ccc(-c2c(C(=O)N/N=C/C3CC=CCC3)nnn2-c2nonc2N)cc1 (stereo unspecified) | 9.28µM* | ? | -5.0% | 71.0% | -39.6% | 0.6%
COc1ccc(OC)c(Nc2nc(-c3sc(C)nc3C)cs2)c1 | -17.2% | 14.7µM* | ? | ? | 93.8% | -15.8%
COc1cc2c(cc1OC)C1=NC(=O)CN1C(SCc1ccc(C)cc1)=N2 | 0.0% | ? | ? | 21.0% | 63.7% | -0.1%
O=c1c2sc3ccccc3c2n(Cc2cccc(F)c2)c(=O)n1CCc1ccccc1 | . | . | . | . | . | -6.0%
Cc1cc2c(cc3c(SCc4ccc(Cl)cc4)nncn32)o1 | . | . | . | . | . | -13.6%
O=C(Nc1ccc2oc(-c3ccccc3F)nc2c1)c1ccc2c(c1)OCCO2 | 4.8% | -6.1% | ? | 8.44µM* | 4.6% | 2.9%
Cn1cc(S(=O)(=O)N2CCCCC2)cc1C(=O)Nc1cccc(C#N)c1 | . | . | . | . | . | 16.6%
COc1ccccc1NC(=O)c1sc2nc(C)c(C(=O)Nc3ccc(C)cc3C)c(-c3ccc(Br)cc3)c2c1N | . | . | . | . | . | 7.0%
CC(=O)Nc1ccc(-c2nnc(SCC(=O)Nc3ccc4c(c3)oc3ccccc34)n2C)cc1 | ? | -0.2% | -17.5% | -2.5% | 16.4% | 2.8%
COc1ccc(Cl)cc1NC(=O)CN(C)CC(=O)Nc1cc(OC)c(OC)c(OC)c1 | ? | 14.7µM* | ? | 41.8% | 80.3% | -13.3%
O=C(Nc1cccc(-c2nc3ncccc3o2)c1)c1sc2ccccc2c1Cl | 0.0% | 28.1% | ? | 4.1% | -8.4% | ?
Cc1ccccc1N1CCN(C2=NC(=O)/C(=C\c3cccs3)S2)CC1 | 10.4µM* | ? | ? | -12.0% | -0.3% | 0.8%
CN(C)c1ccc(/C=C/C(=O)c2ccccc2)cc1[N+](=O)[O-] | 9.28µM* | 105.5% | 53.1% | ? | -29.2% | ?
COC(=O)[C@@]12CCCCN1[C@H](c1ccc(-c3ccc(F)cc3)cc1)[C@@H]1C(=O)N(C)C(=O)[C@@H]12 | 13.1µM* | ? | -18.9% | -4.5% | 75.4% | 1.2%

High-throughput results: PubChem BioAssay, National Center for Advancing Translational Sciences (NCATS)
